# Measured values: PubChem BioAssay
# Molecular target: Tumor necrosis factor receptor superfamily member 10B (Homo sapiens) (UniProt O14763)
# Experiment: caspase-8 TRAIL sensitization, hit retest, confirmation, cell-based, NB7+caspase-8, with/without TRAIL, luminescence panel (AID 651596)
# Conditions: NB7 neuroblastoma + caspase-8, TRAIL sensitization, luminescence viability, with TRAIL, mean of runs, at 10 µM, stronger effect = higher value; in the data active = activity above about 50%; inactive = the rest
# Sequence of Tumor necrosis factor receptor superfamily member 10B (Homo sapiens) (O14763 whole entry, looked up): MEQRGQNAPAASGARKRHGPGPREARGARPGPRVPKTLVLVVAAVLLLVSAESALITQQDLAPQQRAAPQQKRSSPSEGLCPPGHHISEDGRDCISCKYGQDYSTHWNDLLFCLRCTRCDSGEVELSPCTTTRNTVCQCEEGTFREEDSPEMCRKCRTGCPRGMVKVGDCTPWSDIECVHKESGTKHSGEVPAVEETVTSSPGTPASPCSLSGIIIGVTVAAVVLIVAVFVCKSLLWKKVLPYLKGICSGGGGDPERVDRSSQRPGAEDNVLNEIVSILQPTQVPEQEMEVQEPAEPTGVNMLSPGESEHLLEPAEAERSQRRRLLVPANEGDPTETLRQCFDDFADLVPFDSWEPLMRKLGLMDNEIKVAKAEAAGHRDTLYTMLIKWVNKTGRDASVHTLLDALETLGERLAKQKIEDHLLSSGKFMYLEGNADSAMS
row,SMILES,activity
1,CN(C)c1cccc(C(=O)N/N=C/c2ccsc2)c1,65%
2,CNC(=S)N1N=C(c2ccccc2)CC1c1ccc(Br)cc1 (centres undefined),-12.4%
3,Cc1ccc(-c2cc(C(=O)N3CCOCC3)no2)cc1,69.7%
4,c1ccc2sc(NN=C3CCCCCC3)nc2c1,59.8%
5,Cc1ccc(C(=O)Nc2ccc3ccccc3n2)cc1,58.6%
6,O=C1[C@H]2[C@@H](/C=C/c3ccccc3)N3C(=O)CN(CC4CC4)C(=O)[C@@]3(Cc3ccccc3)[C@H]2C(=O)N1c1ccccc1,73.9%
7,CCC(C(=O)O/N=C(\N)c1ccc(C)cc1)c1ccccc1 (centres undefined),65.2%
8,CCN1CCC(O)(/C=C/c2ccc(C(C)C)cc2)C(C(=O)/C=C/c2ccc(C(C)C)cc2)C1 (centres undefined),87.8%
9,Cc1ccc(-c2nnc(NC(=O)c3ccco3)s2)cc1,58.6%
10,Cc1cc(-c2ccc(F)cc2)n2ncc(-c3ccccc3)c2n1,76.6%
11,O=C1Nc2ccccc2N(C(=O)c2c(F)cccc2F)C1c1nc2ccccc2[nH]1 (centres undefined),47.6%
12,COc1ccc(/C=C2/Sc3ccc(C(=O)NCCN4CCCCCC4)cc3NC2=O)cc1,67.8%
13,CCOc1ccc(C(=O)Nc2cc(C)ccn2)cc1,95.2%
14,COc1ccc2c(=O)cc(-c3ccccc3)n(C)c2c1,56.4%
15,Cc1ccc(NC(=O)C(=O)Nc2ccccn2)cc1,75.7%
16,O=C1C(=C(I)I)c2ccccc2-c2ccccc21,38%
17,O=C(NCc1cccnc1)/C(=C\c1ccc(-c2ccc(Cl)c(Cl)c2)o1)S(=O)(=O)c1ccccc1,98.1%
18,CCOC(=O)c1sc(NC(=O)c2ccccc2)cc1C,59.1%
19,Cc1ccccc1Nc1nc(N)nc(CCl)n1,98.5%
